Consider 27 compounds from PubChem BioAssay AID818 (SRMLSC, 2007).

SMILES strings stand for the structures. In all, about 140,000 compounds went through this assay and about 2,100 (1.5%) were called active. The entries come from a sample that favours actives as a whole. Unmarked numbers belong to inactive results.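 The calls were made as follows: active = viability at or under a set limit, the compound median less 4 SD (cut at about 6% in these data); inactive = the rest.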

The nature of the experiment: primary screen for growth suppressors in beta-catenin knockout HCT116 cells (colon tumor, human) (AID 818).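 Also: 0% = Hyamine 1622 control at 20 µM and 100% = untreated cell control.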 Particulars: CellTiter-Glo, 60 h, at 10 µM, hits give low values. For orientation: ATP-based viability assays read luminescence as a measure of living cells.
In the case of `O=C(Nc1ccccc1F)c1ccccc1-c1ccc(C(F)(F)F)cc1`, the viability (in general, a per cent measure of how many cells are alive, often set against a control) is 77.4%.

As to `C/C(CCC(=O)OC[C@H]1O[C@H](C#Cc2ccccc2)C=C[C@@H]1Oc1ccc(C)cc1)=N\OC[C@@H](O)[C@H]1O[C@@H]2OC(C)(C)O[C@@H]2[C@H]1O`, the viability is 86.2%. Next, `CCCn1c(=O)c2c(C(F)(F)F)cc(-c3cccs3)nc2n(CCC)c1=O`: 90%; `O=C(O)c1cnn2c(C(F)(F)F)cc(-c3ccccc3)nc12`: 96.5%. Next, `COC(=O)c1ccc(C(=O)OC)c(NC(=S)N2CCN(c3cc(Cl)ccc3C)CC2)c1`: 92.1%; `CCOc1ccc(NC(=S)N2CCC(N(C)CC3CCCO3)CC2)cc1` (configuration not stated): 96.9%. Next, `Cc1cc(-c2n[nH]c(=S)n2/N=C/C(Br)=C/c2ccccc2)n[nH]1`: 2.95% (active); `Cn1c(C(=O)NCCN2CCc3ccccc3C2)cc2c(=O)[nH]c3ccccc3c21`: 87.4%. `COc1ccc(CCN(C(=O)COc2ccccc2)c2nc(-c3ccccc3)cs2)cc1OC`: the viability is 77.2%. To `COc1ccc(-n2c(C)cc(C(=O)CN3C(=O)NC4(CCc5ccccc54)C3=O)c2C)cc1` (configuration not stated) belongs 70.1%.

For `COc1ccc(CCNc2cc(C)nc3c(-c4ccc(Cl)cc4)c(C)nn23)cc1OC`, the viability is 74.8%.

Consider `Cc1ccc(SCCC(=O)NC(C(C)C)C(C)C)cc1`, for which the viability is 89.2%.

`COc1ccc(C(CCN(Cc2ccc(OC)c(OC)c2)C(=O)CCl)c2ccccc2)cc1` (configuration not stated): the viability is 1.9% (active). To `O=C(c1ccc(S(=O)(=O)c2ccccc2)cc1)N1CCCCCC1` belongs 93.2%; to `O=C(c1c(Cl)nc2sccn12)N1CCCc2ccccc21`, 91.5%. To `CCOC(=O)c1ccccc1NS(=O)(=O)c1ccc(OC)cc1` belongs 17.6%.

As for `COc1cccc(/C=N/Nc2ncc(C(F)(F)F)cc2Cl)c1O`, the viability is 2.51% (active).

For the compound `CCC(=O)/C=C1\Sc2ccccc2N1CC`, the viability was 89%. Consider `Cc1cc(NC(=O)CCC(=O)N(c2ccccc2)C(C(=O)NC2CCCC2)c2ccncc2)no1` (configuration not stated), for which the viability was 80%.

Turning to `Cc1cc(/C=C2\SC(=Nc3ccc(N4CCOCC4)cc3)N(C)C2=O)c(C)n1-c1cccnc1`, the viability is 54.8%. To `Cc1nc(Cl)c2oc3ccccc3c2n1` belongs 2.84% (active). To `NS(=O)(=O)c1ccc(NC(=O)COC(=O)C2(c3ccc(F)cc3)CCCC2)cc1` belongs 82.7%; to `CCOC(=O)c1cc2n(c1C)-c1ccccc1C2=O`, 90.9%; to `Cc1cc(N2CCOCC2)nc(-c2ccc(Br)cc2)n1`, 82.4%.

On to `CCCCn1c(O)c(N=NC(=O)Cn2c(C(F)(F)F)nc3ccccc32)c2ccccc21`, for which the viability was 93.1%. To `O=C(CC(O)(C(F)(F)F)C(F)(F)F)Nc1ccc(Cl)c(Cl)c1` belongs 2.26% (active). Take `O=C(Nc1ccc([N+](=O)[O-])cc1)C1(c2ccccc2)CCOCC1`: the viability is 94.8%.
